Screens as filed in PubChem.
FEN1 inhibitor = blocks human flap endonuclease 1; Recombinant FEN1 flap cleavage, fluorescence, 15 min; actives 0.35% (n = 390,000); AID 588795; Potency, µM (highest dose often 114 µM), most hits filed as inhibitors; note: nearly all actives have a fitted effect of over 65% in size
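With each library titrated from low to high concentration, compounds met 10 nM FEN1 for 15 min at room temperature before 50 nM substrate was added; readings at 0 and 15 min fed four-parameter Hill curve fits.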
PI5P4K alpha inh = inhibitors of human PI5P4K alpha; actives 1.2% (n = 330,000); max response, %; P48426; PI5P4Kalpha enzyme, ADP-Glo luminescence, 60 min; hits give low values; active = max response of -50% or lower; inconclusive = between -30% and -50%; inactive = -30% or higher; note: value at the top dose of about 77 µM
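Controls without substrate or without enzyme flank wells where PI5P4Kalpha converts substrate using 5 microM ATP (final). Incubation lasts 60 minutes at room temperature; ADP formed is read by ADP-Glo luminescence.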
KAT2A inh = blocks human GCN5L2 histone acetyltransferase. Q92830. GCN5L2 HAT assay, ThioGlo1 CoA-SH fluorescence. Potency, µM (highest dose often 58.9 µM), most hits filed as inhibitors. actives 0.21% (n = 390,000). AID 504327
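Titration-based screen in which CoA formation is detected via maleimide probe ThioGlo1 (50uM) turning fluorescent on thiol reaction; substrates H3(1-25) 75uM and acetyl-CoA 70uM, GCN5L2 20nM, 20 min incubation at room temperature.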
BLM helicase inh = inhibitors of human Bloom syndrome helicase BLM. AID 2528. recombinant BLM DNA unwinding, fluorescence dequenching. P54132. Potency, µM (top dose mostly 56.1 µM), actives largely listed as inhibitors. actives 0.2% (n = 350,000); note: nearly all actives have a fitted effect of over 35% in size
RECQ1 helicase = blocks DNA unwinding by human RECQ1; P46063; RECQ1 DNA unwinding, red fluorescence kinetic read; Potency, µM (titrated, usually from 57.3 µM), most hits filed as inhibitors; actives 0.54% (n = 240,000); AID 2549; note: nearly all actives have a fitted effect of over 30% in size
Target sequence (P46063 whole entry, looked up): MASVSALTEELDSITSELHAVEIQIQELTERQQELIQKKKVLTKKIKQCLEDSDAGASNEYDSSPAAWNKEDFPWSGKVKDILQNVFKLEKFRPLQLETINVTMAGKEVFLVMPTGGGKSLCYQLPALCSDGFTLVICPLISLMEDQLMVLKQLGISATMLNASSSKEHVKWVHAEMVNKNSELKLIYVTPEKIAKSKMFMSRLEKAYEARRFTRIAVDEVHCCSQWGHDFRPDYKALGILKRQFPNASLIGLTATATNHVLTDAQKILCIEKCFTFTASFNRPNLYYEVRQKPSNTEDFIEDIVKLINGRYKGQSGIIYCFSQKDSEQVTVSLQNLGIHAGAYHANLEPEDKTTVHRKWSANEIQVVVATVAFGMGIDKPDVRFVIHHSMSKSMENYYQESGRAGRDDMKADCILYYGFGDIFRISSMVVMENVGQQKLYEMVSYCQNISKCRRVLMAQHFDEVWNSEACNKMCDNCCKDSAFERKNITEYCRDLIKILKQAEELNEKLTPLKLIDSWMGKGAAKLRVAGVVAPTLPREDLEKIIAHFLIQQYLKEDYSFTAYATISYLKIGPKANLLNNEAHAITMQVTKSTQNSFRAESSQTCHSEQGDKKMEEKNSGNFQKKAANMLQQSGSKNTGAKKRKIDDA
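RECQ1T1 50 nM; forked duplex (20 bp + 30-nt ss tails) 200 nM, ATP 2 mM final; pH 8.0, 2 mM MgCl2, 2.5 ug/ml poly(dI-dC); 15 min compound preincubation; discontinuous kinetic read over 2 h at RT.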
APEX1 inh = blocks human APE1 abasic DNA cleavage. recombinant APE1, TAMRA/BHQ-2 abasic DNA cleavage fluorescence. Potency, µM (top dose mostly 65.8 µM), hits mostly inhibitors. actives 0.35% (n = 350,000); note: nearly all actives have a fitted effect of over 55% in size
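APE1 at 0.75 nM final was preincubated with compound 15 min at room temperature, then 50 nM double-stranded THF abasic-site substrate (5'-TAMRA/3'-BHQ-2) was added. Fluorescence (ex 525/em 598 nm) was read kinetically; third-minus-first read gave activity.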
Each line names hits and unclear results; the compound was inactive in the other large screens. The list is not random: actives were taken first. Their share in the collection is about 1.5%. Unless noted, calls come from the whole dose curve; as a rule, active = well fitted curve in the direction sought with a large enough effect; inconclusive = small, poorly fitted or top-dose-only effect, or another doubt; inactive = no such curve, though single readings can be large; an effect the other way counts as inactive or inconclusive.

Cc1ccc2sc(NNC(=O)c3cc(=O)c4ccccc4o3)nc2c1C	PI5P4K alpha inh inconclusive
O=C(O)c1ccccc1-c1ccc(C=c2sc3nc4cc(Br)cnc4n3c2=O)o1	PI5P4K alpha inh -89.4 (no result: FEN1 inhibitor, KAT2A inh, BLM helicase inh, RECQ1 helicase, APEX1 inh)
C=C1C=C(C(F)F)n2ncc(C(=O)N3CCN(c4ccccc4)CC3)c2N1	none (no result: PI5P4K alpha inh, KAT2A inh, BLM helicase inh, RECQ1 helicase, APEX1 inh)
Cc1cc[n+](CC#N)cc1	none (no result: PI5P4K alpha inh, KAT2A inh, BLM helicase inh, RECQ1 helicase, APEX1 inh)
O=C(Nc1ccccc1C(F)(F)F)NC1(C(=O)N2CCOCC2)CCCCC1	PI5P4K alpha inh -88 (no result: KAT2A inh, BLM helicase inh, RECQ1 helicase, APEX1 inh)
Brc1ccc(/C=C2\C=Cc3ccccc32)cc1	none (no result: PI5P4K alpha inh, KAT2A inh, BLM helicase inh, RECQ1 helicase, APEX1 inh)
O=C(c1ccc2nc(-c3ccco3)c(-c3ccco3)nc2c1)N1CCN(c2ccccc2)CC1	KAT2A inh inconclusive (no result: PI5P4K alpha inh)
CC(C)(C)C1CCc2c(C(=O)NNC(=O)/C=C/C(=O)O)csc2C1 (stereo not drawn)	PI5P4K alpha inh -69
CCN(CCC(=O)O)c1ccc(/C=C/c2ccnc3ccccc23)cc1	none (no result: PI5P4K alpha inh, KAT2A inh, BLM helicase inh, RECQ1 helicase, APEX1 inh)
Cn1c(=O)c2sccc2n2c(CCCC(=O)Nc3ccc(Oc4ccccc4)cc3)nnc12	FEN1 inhibitor inconclusive (no result: PI5P4K alpha inh, RECQ1 helicase, APEX1 inh)
CCC(c1nnnn1Cc1ccco1)N(Cc1ccccc1OC)Cc1cc2cc(C)ccc2[nH]c1=O (stereo not drawn)	none
CC[C@H](C)[C@H](NC(=O)[C@H](CC(=O)O)NC(=O)[C@H](CC(C)C)NC(=O)[C@H](NC(C)=O)C(c1ccccc1)c1ccccc1)C(=O)N[C@H](C(=O)N[C@@H](Cc1c[nH]c2ccccc12)C(=O)O)[C@@H](C)CC	none (no result: FEN1 inhibitor, PI5P4K alpha inh)
COc1ccc(OC)c(/C=C/c2[nH]c(=O)[nH]c(=O)c2[N+](=O)[O-])c1	PI5P4K alpha inh -77 (no result: RECQ1 helicase)
O=S(=O)(c1ccc2ccccc2c1)N1CCN(S(=O)(=O)c2c(F)cccc2F)CC1	none (no result: PI5P4K alpha inh, BLM helicase inh, RECQ1 helicase)
CO/N=C(/C(=O)N[C@@H]1C(=O)N2C(C(=O)O)=C(CSC(=O)c3ccco3)CSC12)c1csc(N)n1 (stereo partly drawn)	none (no result: FEN1 inhibitor, PI5P4K alpha inh, RECQ1 helicase, APEX1 inh)
C/C(=N/NC(=O)c1cc2ccccc2cc1O)c1ccco1	PI5P4K alpha inh -65, KAT2A inh inconclusive (no result: RECQ1 helicase)
O=C1[C@H]2CCC=C[C@H]2[C@H](c2cccc(Br)c2)N1Cc1ccccc1	FEN1 inhibitor inconclusive, PI5P4K alpha inh -53
O=C(O)c1cc(N=Nc2ccc(-c3ccc(N=Nc4ccc(O)c(C(=O)O)c4)cc3)cc2)ccc1O	KAT2A inh 3.2µM, BLM helicase inh 18µM, RECQ1 helicase 20µM, APEX1 inh 8.9µM (no result: FEN1 inhibitor, PI5P4K alpha inh)
Cc1cccc(NC(=O)CN2C(=O)N/C(=C/c3ccc(C)s3)C2=O)c1	none
Cc1ccc2nc(-c3ccc(C)c(NC(=O)COc4ccc(Cl)cc4)c3)oc2c1	none (no result: PI5P4K alpha inh, KAT2A inh, BLM helicase inh, RECQ1 helicase, APEX1 inh)
Nc1n[nH]c(=S)n1/N=C1/C(=O)Nc2ccccc21	FEN1 inhibitor 89µM, PI5P4K alpha inh -89, KAT2A inh 7.1µM
N#CCC(=O)N/N=C/c1coc2ccccc2c1=O	PI5P4K alpha inh -86
COc1ccc2nc(NNC(=O)c3cc(=O)c4ccccc4o3)sc2c1	PI5P4K alpha inh -76
COc1ccc(C)cc1Nc1nc(N)c2cc(OC)c(OC)cc2n1	FEN1 inhibitor inconclusive, BLM helicase inh 20µM (no result: RECQ1 helicase)
O=c1/c(=C\c2cc([N+](=O)[O-])cc([N+](=O)[O-])c2O)sc2nc3ccccc3n12	FEN1 inhibitor 56.2µM, PI5P4K alpha inh -95.2, KAT2A inh inconclusive, RECQ1 helicase 14.1µM, APEX1 inh 35.5µM
CCCCCCCc1c(C#N)c(N)[nH]c(=S)c1C#N	PI5P4K alpha inh -56
S=C(SSC(=S)N1CCOCC1)N1CCOCC1	PI5P4K alpha inh -88 (no result: FEN1 inhibitor, KAT2A inh, BLM helicase inh, RECQ1 helicase, APEX1 inh)
CN(C)c1ncc2nc(-c3ccccc3)c(=O)n(C3CC3)c2n1	KAT2A inh 22µM (no result: FEN1 inhibitor, PI5P4K alpha inh)
CCOc1cc(-c2c(C#N)c(=O)[nH]c3c2c(C)nn3-c2ccc(F)cc2)ccc1O	PI5P4K alpha inh -56.4
O=C(NCc1ccc(F)cc1)C1CCCN1S(=O)(=O)c1ccc(F)cc1 (stereo not drawn)	none (no result: FEN1 inhibitor, KAT2A inh, BLM helicase inh, RECQ1 helicase, APEX1 inh)
COCCCn1c2nc3ccccc3nc2c2c(=O)n(Cc3ccc(Cl)cc3)cnc21	none
O=C(C[n+]1cc(Br)cc(Br)c1)c1ccc2c(c1)CCCC2	none (no result: PI5P4K alpha inh, KAT2A inh, BLM helicase inh, RECQ1 helicase, APEX1 inh)
Cc1ccc(Cl)c2c1=NC(=O)C=2c1[nH]c(=S)[nH]c1O	PI5P4K alpha inh -75
